Bioassay records from PubChem.
Compounds with a hit are over-represented: about 3.2% of the library has one in this group of screens.
FLuc inh: inhibitors of firefly luciferase; P08659; purified firefly luciferase, luminescence, 8 min; Potency, µM (top dose mostly 57.1 µM), most hits filed as inhibitors; 2.2% of 72,000 active; active = well fitted inhibition curve with a large enough effect; inconclusive = small, poorly fitted or top-dose-only effect; also: nearly all actives have a fitted effect of over 40% in size
Target sequence (P08659 whole entry, looked up): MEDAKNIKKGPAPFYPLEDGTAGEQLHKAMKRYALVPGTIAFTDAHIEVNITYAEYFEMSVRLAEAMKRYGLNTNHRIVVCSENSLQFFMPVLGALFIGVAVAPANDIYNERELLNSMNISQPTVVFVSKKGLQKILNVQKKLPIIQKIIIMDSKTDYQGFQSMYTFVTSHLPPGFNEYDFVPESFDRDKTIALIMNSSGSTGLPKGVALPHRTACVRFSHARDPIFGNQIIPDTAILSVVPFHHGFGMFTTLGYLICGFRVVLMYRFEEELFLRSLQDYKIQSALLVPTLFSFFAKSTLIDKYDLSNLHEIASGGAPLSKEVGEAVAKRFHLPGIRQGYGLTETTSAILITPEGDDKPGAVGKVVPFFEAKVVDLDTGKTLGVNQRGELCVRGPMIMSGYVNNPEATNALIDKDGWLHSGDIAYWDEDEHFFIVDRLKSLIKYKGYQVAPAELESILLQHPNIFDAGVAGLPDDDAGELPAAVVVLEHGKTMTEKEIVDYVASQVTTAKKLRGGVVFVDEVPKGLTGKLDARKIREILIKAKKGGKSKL
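Substrate buffer containing 10 uM ATP (pH 7.2 imidazole, Mg2+, KCl, detergent, BSA) is dispensed, compound pinned in, then luciferase/luciferin detector mix added. After 8 min at ambient temperature, light output is measured.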
PK Bst: alters activity of Bacillus stearothermophilus pyruvate kinase; purified pyruvate kinase, luminescence ATP production; ribose 5-phosphate activator present at AC10; Potency, µM; 1.2% of 51,000 active; AID 361; in the data active = potency below about 11 µM; inconclusive = mostly about 12 µM to 25 µM;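 the screen sought inhibitors and activators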
GBA activity: modulators of human glucocerebrosidase | AID 360 | 1.1% of 48,000 active | purified enzyme, resorufin glucoside fluorescence (screen aimed at inhibitors), 20 min | Potency, µM | P04062; in the data active = potency below about 15 µM; inconclusive = mostly about 16 µM to 33 µM;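 also: the screen sought inhibitors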
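Compounds titrated against 0.2 nM normal enzyme, 30 uM resorufin beta-D-glucopyranoside substrate, citrate/phosphate buffer with taurocholate and tween-20, pH 5.9. Reaction ran 20 min at room temperature; fluorescence (Ex 548/Em 600) gave AC50.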
Numbers stand for hits; n = inactive; u = inconclusive; x = no result shown; ! = a repeat was not active; [ ] = another dose, or the depositor's remark.

SMILES | FLuc inh | PK Bst | GBA activity
COc1ccc(C(=O)Nc2ccccc2C(N)=O)cc1 | 12.6µM | n | n
C(=N\C(/N=C/c1ccco1)c1ccco1)/c1ccco1 | n | n | n
O=C(Nc1ccc(OC(F)(F)F)cc1)c1cnc2n(c1=O)CCS2 | n | x | x
Cn1c2ccc(F)cc2c2ncn(CCN3CCOCC3)c(=O)c21 | n | x | n
O=C1O[C@@H]([C@H](O)[C@H](O)[C@H](O)CO)[C@@H](O)[C@@H]1O | n[11.4 µM] | x | x
O=C(COC(=O)c1cccnc1)c1ccc(Cl)cc1 | 15.8µM | x | n
COc1ccc(OC)c(NC(=O)c2cc(S(=O)(=O)NCc3ccco3)ccc2F)c1 | n | n | 5.3
CC(C)NC(=O)N1CC[C@@]2(CCCN(S(=O)(=O)c3ccccc3)C2)C1 | n[11.4 µM] | x | x
CC(C)(C)C(=O)[C@H]([C@@H](c1ccccc1)N1CCOCC1)N1CCOCC1 | n[11.4 µM] | x | x
Cc1c(C2CCN(CCc3ccccc3)CC2)noc1-c1ccc(Cl)cc1 | n | x | x
Cc1ccc(Cn2nnc3c(=O)[nH]c(C4CCN(S(=O)(=O)c5ccc(C)cc5)CC4)nc32)cc1 | n | n | 13.9
CCN(C(=O)CCc1nc(-c2ccccc2F)no1)c1cc(OC)ccc1OC | n | n | 15
Cc1cccn2cc(-c3ccccc3)nc12 | 10µM | u | n
CO[C@H]1COC(=O)[C@H]2CCCN2C(=O)C/C=C\[C@@H](C)[C@H](OC)COC(=O)C/C=C\[C@@H]1C | n[11.4 µM] | x | x
CO[C@H]1COC(=O)[C@H](C)NC(=O)C/C=C\[C@@H](C)[C@@H](NS(=O)(=O)c2ccc(C)cc2)COC(=O)[C@H](OCc2ccccc2)/C=C\[C@@H]1C | n[11.4 µM] | x | x
CCOc1ncccc1C(=O)Nc1ccc(Cl)cc1 | n | 3.8 | n
COc1ccc(Oc2ncc3nc(-c4cn(C)c5ccccc45)c(=O)n(C)c3n2)cc1 | n[11.4 µM] | x | x
COc1cc(C(=O)Nc2cc(-c3nc4cc(C)ccc4o3)ccc2C)cc(OC)c1OC | 1µM | x | x
Cn1c(=O)c2cc(S(=O)(=O)N3CCN(c4cccc(C(F)(F)F)c4)CC3)ccc2n(C)c1=O | n | n | 7.27
CCOc1ccc(OCc2ccc(C(=O)N3CCCC3)o2)cc1 | n | n | n
CC[C@@H]1OC(=O)[C@H](C)[C@H](O[C@@H]2C[C@](C)(OC)[C@H](O)[C@H](C)O2)[C@H](C)[C@H](O[C@@H]2O[C@@H](C)C[C@@H](N(C)C)[C@@H]2O)[C@](C)(O)C[C@H](C)[C@@H]2N[C@H](COCCOC)O[C@H]([C@@H]2C)[C@]1(C)O | n | x | x
N#CCSc1nc2cc(C(=O)N3CCCC3)ccc2c(=O)n1Cc1ccccc1 | n | n | n
O=S(=O)(c1cccc(C(F)(F)F)c1)N(CCCN1CCOCC1)Cc1cccs1 | n | n | 11
CCOc1ccc2c(c1)sc1nc(C(=O)OC)cc(=O)n12 | n | x | x
Brc1ccc(-c2nnc(-c3ccccc3Br)o2)cc1 | 4µM | x | x
SMILES | FLuc inh | PK Bst | GBA activity
CCOc1ccccc1NC=C1C(=O)OC(C)(C)OC1=O | n | n | n
O=C(Nc1cccc2ncccc12)c1cc2ccccc2o1 | n | n | n
CN(C)Cc1ccccc1-c1cc(N(C)Cc2ccco2)ncn1 | n[2.29 µM] | x | x
Cc1ccccc1-c1nnc(-c2ccc(Cl)cc2)o1 | n | x | x
CCc1nnc(NC(=O)c2ccc(S(=O)(=O)N3CCCCCC3)cc2)s1 | n | n | 1.43
CCSc1nncn1/N=C/c1ccc(OC)c(OC)c1 | n | x | x
CCc1nnc(NC(=O)CSc2nnc(-c3ccccc3O)n2-c2ccc(C)cc2)s1 | n | n | 14
Cc1nc(N)sc1-c1csc(Nc2ccc(Cl)cn2)n1 | n | n | u
Cc1ccccc1-c1n[nH]c(=S)o1 | n | n | n
CCCCOc1ccc(C(=O)Nc2cccc(C)n2)cc1 | 13µM | n | x
C=CCn1cnc2c(c1=O)c1nc3ccccc3nc1n2/N=C/c1cc(OC)c(OC)c(OC)c1 | n | n | n
COC(=O)C/C=C\[C@@H](C)[C@@H](/C=N\O[C@@H](C)c1cn([C@H]2COC[C@H]2O)nn1)OC | n[11.4 µM] | x | x
O=P(O)(O)O[C@@H]1O[C@H](CO)[C@@H](O)[C@H](O)[C@@H]1O | n[11.4 µM] | x | x
O=C(c1cc(-c2cccc(O)c2)on1)N1CCOCC1 | 13µM | x | x
O=C(CN1C(=O)COc2ccc(Cl)cc21)Nc1ccc2c(c1)OCCO2 | n | 3.6 | n
C=Cc1ccc([C@H]2N[C@@H](C(=O)O)CC[C@@H]2C)cc1 | n[11.4 µM] | x | x
O=C(NC1=NCCS1)NC12CC3CC(CC(C3)C1)C2 | n | n | 14
CCN1CCN(c2cc(C)c3cc(NC(=O)c4ccc5c(c4)OCO5)ccc3n2)CC1 | n | x | x
O=S(=O)(c1ccccc1)N1CCC[C@@]2(CCN(Cc3cc(C(F)(F)F)cc(C(F)(F)F)c3)C2)C1 | n[11.4 µM] | x | x
c1ccc2c(CC3NCCN3)cccc2c1 | n[11.4 µM] | x | x
CCN(CC(=O)O)C(=O)c1cccnc1 | n[11.4 µM] | x | x
CC1=CC(C)(C)N=C(Nc2ccc(C)cc2)S1 | n | n | x
COc1ccc(OC)c(C2C(C(=O)c3ccco3)=C(O)C(=O)N2CCCN2CCOCC2)c1 (stereo not drawn) | n | n | x
CC(C)c1ccc(O)c(O)c(=O)c1 (tested in a mixture with another compound) | n[11.4 µM] | x | x
O=C(O)CCCSc1ccccc1 | n[11.4 µM] | x | x
SMILES | FLuc inh | PK Bst | GBA activity
Cc1cccc(-n2ncc3c(NCc4ccc5c(c4)OCO5)ncnc32)c1 | n | n | u
CN(C)c1ccc(-c2cc(Nc3ccc(F)cc3)ncn2)cc1 | n[2.29 µM] | x | x
CCOc1ccc(OCc2cccc(C(=O)O)c2)cc1 | 0.79µM | 0.76 | n
COC(=O)c1ccc(NC(=O)CSc2nnc(C)n2-c2ccccc2)cc1 | n | n | n
C/C(=N\O)c1ccc2[nH]ccc2c1 | n | n | x
CC(=O)c1sc(NC(=O)c2ccccc2F)nc1C | 16µM | x | x
O=C(Oc1ccccc1)N1CCC2(CC1)CCN(c1ncccn1)CC2 | n[11.4 µM] | x | x
CC1N(C)c2cc(NC(=O)c3ccco3)ccc2C1(C)C (stereo not drawn) | 16µM | x | x
CN(C)S(=O)(=O)N1CCC(c2ccc(F)cc2)C(COc2ccc3c(c2)OCO3)C1 (stereo not drawn) | n | n | n
N#CCCn1c(=O)c(-c2ccc(F)cc2)nc2cnc(OCc3ccccc3)nc21 | n[11.4 µM] | x | x
COc1ccccc1Nc1ncnc2c1cnn2-c1cccc(C)c1 | n | x | x
CCOc1ccc(N2Cc3ncccc3C2=O)cc1 | n | 11 | n
CC(C)=CCC/C(C)=C/CO/N=C1/C[C@@H](O)[C@@H](O)[C@@H]2[C@@H]3C(=O)N(C[C@@H]4CCCO4)C(=O)[C@H]3CC[C@@H]12 | n[11.4 µM] | x | x
Cn1c(=O)c(-c2cccs2)nc2cnc(OCc3ccccc3)nc21 | n[11.4 µM] | x | x
COc1ccc(C)cc1NC(=O)CCC(=O)Nc1ccc2nc(N3CCN(C)CC3)cc(C)c2c1 | n | n | 9.5
O=C1c2ccccc2-c2ccc(N(Cc3ccc(Br)cc3)Cc3ccc(Br)cc3)cc21 | n[11.4 µM] | x | x
CC1(C)CCC2=C(O1)c1ccccc1C(=O)C2=O | n | x | x
Cc1cc(NCCCn2ccnc2)n2nc(-c3ccc(F)cc3)cc2n1 | 13µM | u | x
CC(=O)c1cc2c(cc1NC(=O)Nc1cccc(Cl)c1)OCCO2 | n | n | n
NCCc1nc(-c2nc(C(=O)O)cs2)cs1 | n[11.4 µM] | x | x
COc1ccc2c(=O)c3c(=O)n(Cc4ccco4)c(C4CCCCC4)nc3oc2c1 | n | n | n
CCCCNN | n[11.4 µM] | x | x
CNC(=O)C1CC(=O)N(c2ccc(F)c(Cl)c2)C1 (stereo not drawn) | n | n | n
COc1ccc(COC(=O)N/N=C2/C[C@@H](O)[C@@H](O)[C@@H]3[C@@H]4C(=O)N(Cc5ccc6c(c5)OCO6)C(=O)[C@H]4CC[C@H]23)cc1 | n[11.4 µM] | x | x
COc1ccc(S(=O)(=O)N(CCCN2CCOCC2)Cc2ccc(OC)c(OC)c2)cc1 | n | n | u
SMILES | FLuc inh | PK Bst | GBA activity
S[C@@H]1CCCN(Cc2ccccc2)C1 | n[11.4 µM] | x | x
COc1ccc(OC[C@@H](CO)OC)cc1 | n[11.4 µM] | x | x
CCOc1ccc(NC(=O)c2ccccc2O)cc1 | 1.3µM | 2.5 | n
COc1ccc(-c2cc(C(=O)N3CCOCC3)no2)cc1OC | n | n | n
COc1ccc(Cl)cc1C(=O)Nc1ccc2c(c1)OCO2 | 13µM | n | u
COc1ccc(NS(=O)(=O)c2cccc(C(=O)O)c2)cc1 | n | n | n
Nc1ccc2oc(-c3cccc(Br)c3)nc2c1 | 7.9µM | x | x
COc1ccc(NC(=O)c2cc(-c3ccc(C)o3)nc3ccccc23)cc1OC | 2.5µM | 3.7 | n
O=S(=O)(/N=C(/Nc1cc(N2CCOCC2)ncn1)c1ccccc1)c1ccccc1 | 3.2µM | x | n
CC(C)(C)n1ncc2c(=O)n(CC(=O)NCCc3ccccc3)cnc21 | n | n | n
